{"source": "PubChem BioAssay (EPA / NIEHS)", "key": {"[1]": {"molecular_target": "human p21 Activated Kinase 4 (PAK4), PAK4 (gene 10298) (UniProt O96013)", "sequence (O96013 whole entry, looked up)": "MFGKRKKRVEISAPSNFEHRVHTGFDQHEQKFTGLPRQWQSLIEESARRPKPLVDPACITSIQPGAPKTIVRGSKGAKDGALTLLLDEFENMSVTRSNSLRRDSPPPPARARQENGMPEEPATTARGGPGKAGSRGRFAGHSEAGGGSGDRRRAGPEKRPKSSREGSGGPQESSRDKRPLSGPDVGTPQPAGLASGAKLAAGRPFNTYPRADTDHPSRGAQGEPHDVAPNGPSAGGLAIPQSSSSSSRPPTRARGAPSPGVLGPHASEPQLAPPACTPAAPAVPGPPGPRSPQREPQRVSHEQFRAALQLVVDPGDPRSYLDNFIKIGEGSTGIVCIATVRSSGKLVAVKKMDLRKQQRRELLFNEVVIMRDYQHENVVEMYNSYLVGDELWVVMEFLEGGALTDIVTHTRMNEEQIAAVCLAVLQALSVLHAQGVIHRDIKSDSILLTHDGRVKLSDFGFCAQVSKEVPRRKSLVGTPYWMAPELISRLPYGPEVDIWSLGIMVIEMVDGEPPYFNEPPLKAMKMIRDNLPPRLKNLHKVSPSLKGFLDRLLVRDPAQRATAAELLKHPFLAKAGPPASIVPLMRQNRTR", "assay": "NVS_ENZ_hPAK4: NovaScreen (NVS) Enzymatic Assay for human p21 Activated Kinase 4 (PAK4) (AID 2283189)", "procedure,_shortened": "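Extracted PAK4 enzyme activity read by fluorescence with mobility-shift separation 1 h after chemical addition. Duplicate single-concentration screen at 25 uM, DMSO as negative control.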"}, "PPP2CA (gene 5515)": {"molecular_target": "PPP2CA (gene 5515) (UniProt P67775)", "sequence (P67775 whole entry, looked up)": "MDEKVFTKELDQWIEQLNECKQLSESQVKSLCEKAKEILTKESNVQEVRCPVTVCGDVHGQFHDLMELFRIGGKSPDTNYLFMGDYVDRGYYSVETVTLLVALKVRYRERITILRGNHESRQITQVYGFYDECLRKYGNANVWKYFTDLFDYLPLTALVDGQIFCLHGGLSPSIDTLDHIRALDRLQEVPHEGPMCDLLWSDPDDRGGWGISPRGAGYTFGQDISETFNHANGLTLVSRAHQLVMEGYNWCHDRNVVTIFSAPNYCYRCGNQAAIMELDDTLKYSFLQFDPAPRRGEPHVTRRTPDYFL", "assay": "NVS_ENZ_hPPP2CA: NovaScreen (NVS) Enzymatic Assay for human Protein Phosphatase 2 Aatalytic subunit Alpha (PPP2CA) (AID 2283199)", "procedure,_shortened": "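Cell-free phosphatase activity: fluorescent substrate turnover by recombinant human enzyme, resolved by mobility shift at 1.33 h. Compounds passing the 25 uM duplicate primary screen were rerun in singleton series with a 50 uM top concentration.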"}, "[2]": {"molecular_target": "human Matrix Metalloproteinase-1 (MMP1), MMP1 (gene 4312) (UniProt P03956)", "sequence (P03956 whole entry, looked up)": "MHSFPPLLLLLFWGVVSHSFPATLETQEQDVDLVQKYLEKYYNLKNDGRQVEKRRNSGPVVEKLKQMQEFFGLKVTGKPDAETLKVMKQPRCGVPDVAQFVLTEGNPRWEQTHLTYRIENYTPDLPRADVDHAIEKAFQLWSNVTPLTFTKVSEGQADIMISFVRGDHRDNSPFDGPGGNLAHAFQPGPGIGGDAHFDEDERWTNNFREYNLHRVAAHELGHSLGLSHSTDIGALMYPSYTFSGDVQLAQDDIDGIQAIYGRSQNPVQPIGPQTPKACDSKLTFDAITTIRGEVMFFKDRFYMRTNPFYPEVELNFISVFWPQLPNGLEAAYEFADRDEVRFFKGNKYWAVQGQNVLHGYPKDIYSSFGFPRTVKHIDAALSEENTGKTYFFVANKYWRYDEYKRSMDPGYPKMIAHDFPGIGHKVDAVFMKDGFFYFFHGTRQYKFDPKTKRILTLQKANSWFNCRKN", "assay": "NVS_ENZ_hMMP1: NovaScreen (NVS) Enzymatic Assay for human Matrix Metalloproteinase-1 (MMP1) (AID 2283181)", "procedure,_shortened": "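Cell-free fluorescent substrate assay of human MMP1, read after 1 h. A single 25 uM duplicate screen was followed by concentration series to a maximum of 50 uM for actives meeting threshold; inhibition analysed against DMSO baseline.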"}, "[3]": {"molecular_target": "human Phosphatase and Tensin Homolog (PTEN), PTEN (gene 5728) (UniProt P60484)", "sequence (P60484 whole entry, looked up)": "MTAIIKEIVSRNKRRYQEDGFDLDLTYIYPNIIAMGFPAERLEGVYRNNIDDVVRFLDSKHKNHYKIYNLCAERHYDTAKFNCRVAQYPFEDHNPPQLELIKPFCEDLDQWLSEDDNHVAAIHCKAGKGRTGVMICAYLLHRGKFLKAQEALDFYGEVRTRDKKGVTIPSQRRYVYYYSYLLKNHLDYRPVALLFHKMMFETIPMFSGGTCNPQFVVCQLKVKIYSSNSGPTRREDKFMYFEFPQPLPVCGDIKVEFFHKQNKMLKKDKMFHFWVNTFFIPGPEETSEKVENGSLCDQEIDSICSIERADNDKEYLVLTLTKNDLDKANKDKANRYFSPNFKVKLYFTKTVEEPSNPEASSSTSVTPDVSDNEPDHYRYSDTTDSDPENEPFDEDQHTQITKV", "assay": "NVS_ENZ_hPTEN: NovaScreen (NVS) Enzymatic Assay for human Phosphatase and Tensin Homolog (PTEN) (AID 2283203)", "procedure,_shortened": "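Loss of fluorescent product signal after mobility-shift separation reports PTEN activity, recombinant human enzyme, 1 h after compound addition. Single 25 uM duplicate screen, then concentration-response on actives; DMSO baseline.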"}, "[4]": {"molecular_target": "human Mitogen-Activated Protein Kinase 1 (MAPK 1), MAPK1 (gene 5594) (UniProt P28482)", "sequence (P28482 whole entry, looked up)": "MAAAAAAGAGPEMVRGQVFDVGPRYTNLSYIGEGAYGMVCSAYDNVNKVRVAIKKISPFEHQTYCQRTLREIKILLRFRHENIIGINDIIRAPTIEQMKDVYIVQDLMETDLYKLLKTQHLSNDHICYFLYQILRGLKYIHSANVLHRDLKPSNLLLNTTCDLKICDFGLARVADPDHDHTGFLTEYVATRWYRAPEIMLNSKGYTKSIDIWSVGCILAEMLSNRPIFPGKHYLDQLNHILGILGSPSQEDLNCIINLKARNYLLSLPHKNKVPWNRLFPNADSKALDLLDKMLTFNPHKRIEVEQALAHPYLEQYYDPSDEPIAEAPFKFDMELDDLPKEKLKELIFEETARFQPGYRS", "assay": "NVS_ENZ_hMAPK1: NovaScreen (NVS) Enzymatic Assay for human Mitogen-Activated Protein Kinase 1 (MAPK 1) (AID 2283175)", "procedure,_shortened": "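Cell-free recombinant human MAPK1 enzymatic assay, fluorescence/electrophoretic mobility shift read at 1 h; loss of signal vs DMSO. Primary screen in duplicate at 25 uM; actives (e.g. ≥30% inhibition) run as concentration-response up to 50 uM.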"}, "[5]": {"assay": "ATG_M_32_XSP2: Attagene TRANS-FACTORIAL Multi-Species (XSP2) HepG2 Assay for M19 Transcription Factor (Internal Marker) (AID 2283826)", "procedure,_shortened": "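Total RNA is taken from compound-treated HepG2 cells after 24 h and reverse-transcribed; reporter cDNA is PCR-amplified, end-labelled with 6-FAM, digested with HpaI for 2h at 37 C and sized by capillary electrophoresis. Activity is fitted in the positive direction against DMSO.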"}, "[6]": {"assay": "CCTE_Harrill_HTTr_Apoptosis_PRF_DMEM_12hr: (Pilot) CCTE's 12-hour Apoptosis Assessment for the High-Throughput Transcriptomics (HTTr) Platform, in MCF-7 cells cultured in phenol red-free DMEM + 10% charcoal-stripped fetal bovine serum, Harrill Lab (AID 2283985; active means hit-call score of the fitted dose curve at least 0.9, where 1 is the maximum; inactive means score below 0.9)", "procedure,_shortened": "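Caspase-3/7 activity by CellEvent Green high content imaging after 12 h compound exposure (eight concentrations) in MCF-7 grown in phenol red-free DMEM plus 10% charcoal-stripped serum; DMSO as baseline.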"}, "[7]": {"molecular_target": "human Protein Tyrosine Phosphatase Receptor Type C (PTPRC), PTPRC (gene 5788) (UniProt P08575)", "sequence (P08575 whole entry, looked up)": "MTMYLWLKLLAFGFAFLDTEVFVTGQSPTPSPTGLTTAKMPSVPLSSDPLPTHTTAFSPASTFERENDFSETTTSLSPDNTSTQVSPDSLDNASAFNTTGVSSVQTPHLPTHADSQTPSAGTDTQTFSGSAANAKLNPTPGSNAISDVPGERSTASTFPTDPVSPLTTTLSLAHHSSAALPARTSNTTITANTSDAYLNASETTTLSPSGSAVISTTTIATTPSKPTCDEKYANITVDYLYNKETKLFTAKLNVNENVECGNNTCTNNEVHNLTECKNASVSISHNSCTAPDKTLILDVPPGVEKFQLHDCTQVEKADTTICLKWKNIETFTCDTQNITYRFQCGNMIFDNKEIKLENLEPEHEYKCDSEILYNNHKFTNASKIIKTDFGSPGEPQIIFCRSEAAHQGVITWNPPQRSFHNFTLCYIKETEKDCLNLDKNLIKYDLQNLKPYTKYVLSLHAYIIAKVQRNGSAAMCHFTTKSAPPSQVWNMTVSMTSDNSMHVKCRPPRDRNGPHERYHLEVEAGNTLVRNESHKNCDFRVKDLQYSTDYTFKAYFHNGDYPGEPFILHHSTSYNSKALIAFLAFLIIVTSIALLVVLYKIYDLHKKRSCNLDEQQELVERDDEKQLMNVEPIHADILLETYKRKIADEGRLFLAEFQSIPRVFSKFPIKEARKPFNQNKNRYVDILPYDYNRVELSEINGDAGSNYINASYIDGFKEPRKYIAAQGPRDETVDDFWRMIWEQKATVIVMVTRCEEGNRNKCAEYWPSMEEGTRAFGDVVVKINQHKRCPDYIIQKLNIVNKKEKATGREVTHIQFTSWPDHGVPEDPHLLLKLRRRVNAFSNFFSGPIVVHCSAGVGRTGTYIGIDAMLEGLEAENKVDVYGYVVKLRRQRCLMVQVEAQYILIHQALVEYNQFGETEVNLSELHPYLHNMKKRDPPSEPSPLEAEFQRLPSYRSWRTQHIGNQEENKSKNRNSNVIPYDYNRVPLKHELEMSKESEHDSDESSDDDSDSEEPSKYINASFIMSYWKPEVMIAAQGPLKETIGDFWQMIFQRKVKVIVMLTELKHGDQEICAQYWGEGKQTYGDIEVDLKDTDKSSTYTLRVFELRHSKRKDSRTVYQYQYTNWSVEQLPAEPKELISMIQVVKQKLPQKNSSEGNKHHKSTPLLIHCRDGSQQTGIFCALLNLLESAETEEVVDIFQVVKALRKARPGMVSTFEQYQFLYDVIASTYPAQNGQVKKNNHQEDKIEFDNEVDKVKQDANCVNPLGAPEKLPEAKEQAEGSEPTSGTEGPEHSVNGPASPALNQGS", "assay": "NVS_ENZ_hPTPRC: NovaScreen (NVS) Enzymatic Assay for human Protein Tyrosine Phosphatase Receptor Type C (PTPRC) (AID 2283212)", "procedure,_shortened": "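Absorbance-based phosphatase activity of human PTPRC protein extracted from yeast was measured 1 h post-dosing. Compounds first tested at 25 uM in duplicate, then those passing threshold in singleton concentration series to 50 uM.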"}, "[8]": {"system": "rat Monoamine Oxidase, MAO-A, Peripheral (MAOAP), gene 29253", "assay": "NVS_ENZ_rMAOAP: NovaScreen (NVS) Enzymatic Assay for rat Monoamine Oxidase, MAO-A, Peripheral (MAOAP) (AID 2283237)", "procedure,_shortened": "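Scintillation counting tracked MAO-A activity in a cell-free rat liver mitochondrial membrane prep, read 1.17 hours after compound addition. Single-point duplicate testing at 25 uM preceded concentration-response follow-up; activity was fitted relative to DMSO.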"}, "[9]": {"system": "rat Monoamine Oxidase, MAO-A, Central (MAOAC), gene 29253", "assay": "NVS_ENZ_rMAOAC: NovaScreen (NVS) Enzymatic Assay for rat Monoamine Oxidase, MAO-A, Central (MAOAC) (AID 2283243);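 further: potency refers to inhibition seen as signal drop below DMSO baseline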", "procedure,_shortened": "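Scintillation read-out of MAO-A activity in rat brain lysate, 1.5 h post-dosing. Primary single-concentration screen: 25 uM, duplicate; actives re-tested in concentration series. DMSO = negative control/baseline.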"}, "[10]": {"molecular_target": "human Tyrosine Protein Kinase Receptor Tie-2 (Tie2), TEK (gene 7010) (UniProt Q02763)", "sequence (Q02763 whole entry, looked up)": "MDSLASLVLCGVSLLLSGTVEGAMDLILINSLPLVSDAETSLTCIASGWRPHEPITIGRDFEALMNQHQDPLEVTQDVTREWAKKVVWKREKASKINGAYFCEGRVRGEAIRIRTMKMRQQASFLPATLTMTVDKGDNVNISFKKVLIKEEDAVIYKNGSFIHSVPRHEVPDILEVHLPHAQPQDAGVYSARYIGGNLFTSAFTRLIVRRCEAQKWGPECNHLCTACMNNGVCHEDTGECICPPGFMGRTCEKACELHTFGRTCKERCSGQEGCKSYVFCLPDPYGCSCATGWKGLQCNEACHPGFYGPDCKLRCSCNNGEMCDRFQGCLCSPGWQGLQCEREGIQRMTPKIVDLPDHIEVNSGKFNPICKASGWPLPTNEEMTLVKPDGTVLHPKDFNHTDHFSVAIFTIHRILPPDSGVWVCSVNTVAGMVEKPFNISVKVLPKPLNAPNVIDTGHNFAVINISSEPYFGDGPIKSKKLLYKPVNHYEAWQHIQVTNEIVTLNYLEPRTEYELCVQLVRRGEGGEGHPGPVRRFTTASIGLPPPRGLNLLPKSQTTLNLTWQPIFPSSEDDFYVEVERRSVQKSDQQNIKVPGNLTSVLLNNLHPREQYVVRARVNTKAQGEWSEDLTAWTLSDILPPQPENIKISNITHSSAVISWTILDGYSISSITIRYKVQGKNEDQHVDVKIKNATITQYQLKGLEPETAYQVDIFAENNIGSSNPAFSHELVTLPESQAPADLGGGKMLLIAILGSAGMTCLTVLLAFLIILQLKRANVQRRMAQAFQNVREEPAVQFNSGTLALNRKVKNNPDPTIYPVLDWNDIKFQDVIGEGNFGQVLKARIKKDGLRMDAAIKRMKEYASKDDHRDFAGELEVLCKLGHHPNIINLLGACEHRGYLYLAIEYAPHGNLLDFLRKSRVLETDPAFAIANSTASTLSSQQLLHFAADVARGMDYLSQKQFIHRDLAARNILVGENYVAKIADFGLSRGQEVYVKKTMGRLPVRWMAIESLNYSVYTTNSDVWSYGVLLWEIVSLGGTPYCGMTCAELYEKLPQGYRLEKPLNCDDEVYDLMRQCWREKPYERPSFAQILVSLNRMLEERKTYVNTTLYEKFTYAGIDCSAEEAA", "assay": "NVS_ENZ_hTie2: NovaScreen (NVS) Enzymatic Assay for human Tyrosine Protein Kinase Receptor Tie-2 (Tie2) (AID 2283225)", "procedure,_shortened": "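Substrate and product were separated by mobility shift and detected by fluorescence after a 1-hour reaction with recombinant Tie2. Chemicals passing a 25 uM single-point screen were titrated to a maximum of 50 uM. Results were normalized to DMSO baseline.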"}}, "note": "Results filed as inconclusive are left out. Activity calls are given as the source filed them. How the source made its calls, unless noted: active means hit-call score of the fitted dose curve at least 0.9, where 1 is the maximum; inconclusive means response in the unintended direction; inactive means score below 0.9."}
{"smiles": "CCCCCCCC[Si](OCC)(OCC)OCC", "values": [{"measurement": "outcome", "setting": "[1]", "result": "inactive"}]}
{"smiles": "CC(=O)CC(c1ccccc1)c1c(O)c2ccccc2oc1=O", "note": "(stereo unspecified)", "values": [{"measurement": "outcome", "setting": "PPP2CA (gene 5515)", "result": "inactive"}]}
{"smiles": "CC(C)(C)c1ccccc1", "values": [{"measurement": "outcome", "setting": "[1]", "result": "inactive"}]}
{"smiles": "CCCCN1C(=O)[C@@H]([C@H](O)C2CCCCC2)NC(=O)C12CCN(Cc1ccc(Oc3ccc(C(=O)O)cc3)cc1)CC2", "values": [{"measurement": "outcome", "setting": "[2]", "result": "inactive"}]}
{"smiles": "Cc1cncc(C)c1", "values": [{"measurement": "outcome", "setting": "[3]", "result": "inactive"}]}
{"smiles": "CCC(=O)O", "values": [{"measurement": "outcome", "setting": "[3]", "result": "inactive"}]}
{"smiles": "Nc1ccn([C@@H]2O[C@H](CO)[C@@H](O)[C@@H]2O)c(=O)n1", "values": [{"measurement": "outcome", "setting": "[4]", "result": "inactive"}]}
{"smiles": "Cc1c(C)c2c(c(C)c1O)CCC(C)(COc1ccc(CC3SC(=O)NC3=O)cc1)O2", "note": "(stereo unspecified)", "values": [{"measurement": "AC50", "setting": "[2]", "result": "6.75 µM (active)"}, {"measurement": "outcome", "setting": "[5]", "result": "inactive"}, {"measurement": "outcome", "setting": "[6]", "result": "inactive"}]}
{"smiles": "CCCCC(CC)COC(=O)CC(C(=O)OCC(CC)CCCC)S(=O)(=O)O", "note": "(stereo unspecified)", "values": [{"measurement": "outcome", "setting": "[2]", "result": "inactive"}, {"measurement": "AC50", "setting": "[7]", "result": "25 µM (active)"}]}
{"smiles": "CCNc1nc(NC(C)(C)C)nc(OC)n1", "values": [{"measurement": "outcome", "setting": "[3]", "result": "inactive"}]}
{"smiles": "CN(CCOc1ccc(CC2SC(=O)NC2=O)cc1)c1ccccn1", "note": "(stereo unspecified)", "values": [{"measurement": "outcome", "setting": "[3]", "result": "inactive"}]}
{"smiles": "CC[C@H]1OC(=O)[C@H](C)[C@@H](O[C@H]2C[C@@](C)(OC)[C@@H](O)[C@H](C)O2)[C@H](C)[C@@H](O[C@@H]2O[C@H](C)C[C@H](N(C)C)[C@H]2O)[C@](C)(O)C[C@@H](C)C(=O)[C@H](C)[C@@H](O)[C@]1(C)O", "values": [{"measurement": "outcome", "setting": "[1]", "result": "inactive"}]}
{"smiles": "O=c1c(O)c(-c2ccc(O)c(O)c2)oc2cc(O)cc(O)c12", "values": [{"measurement": "outcome", "setting": "[1]", "result": "inactive"}, {"measurement": "AC50", "setting": "[8]", "result": "17.2 µM (active)"}, {"measurement": "AC50", "setting": "[9]", "result": "9.38 µM (active)"}]}
{"smiles": "CCCCOC(=O)CC(CC(=O)OCCCC)(OC(C)=O)C(=O)OCCCC", "values": [{"measurement": "outcome", "setting": "[2]", "result": "inactive"}]}
{"smiles": "Cc1ccc2oc(CN(Cc3ccccc3)C(=O)Nc3c(F)cc(F)cc3F)c(-c3ccc(Cl)cc3)c2c1", "values": [{"measurement": "outcome", "setting": "[1]", "result": "inactive"}]}
{"smiles": "CCCCCCCCOC(=O)c1cc(O)c(O)c(O)c1", "values": [{"measurement": "AC50", "setting": "[2]", "result": "13.9 µM (active)"}]}
{"smiles": "O=C1O[C@H]([C@H](O)CO)C(O)=C1O", "values": [{"measurement": "outcome", "setting": "[1]", "result": "inactive"}]}
{"smiles": "O=C(O)CCN(C1(C(=O)NO)CCCC1)S(=O)(=O)c1ccc(Oc2ccc(F)cc2)cc1", "values": [{"measurement": "AC50", "setting": "[2]", "result": "3.49 µM (active)"}]}
{"smiles": "CC(C)c1cccc(C(C)C)c1N1C(=O)c2ccc(O)cc2C1=O", "values": [{"measurement": "outcome", "setting": "[1]", "result": "inactive"}, {"measurement": "outcome", "setting": "[3]", "result": "inactive"}, {"measurement": "outcome", "setting": "[10]", "result": "inactive"}]}
